Data as given in PubChem BioAssay (NCATS).
Records with an inconclusive call do not appear. Activity calls are given as the source filed them. Unless noted, calls follow the shape of the dose curve; as a rule, active = well fitted curve in the direction sought with a large enough effect; inconclusive = small, poorly fitted or top-dose-only effect, or another doubt; inactive = no such curve, though single readings can be large; an effect the other way counts as inactive or inconclusive.

Assays:
[1] = biological target: Lysosomal acid glucosylceramidase (Homo sapiens) (UniProt P04062); assay: Glucocerebrosidase-p2 (AID 348; in the data active = potency below about 10 µM; also: potency is read from the fitted curve at half-maximal effect); details: purified GBA, blue fluorogenic substrate, 40 min
Chain of Lysosomal acid glucosylceramidase (Homo sapiens) (P04062 whole entry, looked up): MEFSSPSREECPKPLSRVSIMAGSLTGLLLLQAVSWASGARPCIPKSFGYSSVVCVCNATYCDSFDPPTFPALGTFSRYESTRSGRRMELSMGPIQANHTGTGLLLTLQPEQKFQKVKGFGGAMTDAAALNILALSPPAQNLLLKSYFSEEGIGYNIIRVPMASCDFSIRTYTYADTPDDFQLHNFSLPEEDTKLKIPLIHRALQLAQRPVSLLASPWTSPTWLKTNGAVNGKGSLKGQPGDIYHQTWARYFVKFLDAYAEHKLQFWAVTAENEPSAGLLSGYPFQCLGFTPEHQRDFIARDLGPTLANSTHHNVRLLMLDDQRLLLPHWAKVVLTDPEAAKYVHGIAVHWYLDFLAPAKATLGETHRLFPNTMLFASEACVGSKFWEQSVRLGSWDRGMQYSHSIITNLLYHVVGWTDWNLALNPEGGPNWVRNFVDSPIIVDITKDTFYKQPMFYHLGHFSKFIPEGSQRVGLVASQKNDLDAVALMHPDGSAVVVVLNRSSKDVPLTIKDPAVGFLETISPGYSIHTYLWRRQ
In short: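 Compounds titrated from 0.6 nM upwards against 0.2 nM enzyme in pH 5.9 citric acid/KH2PO4, taurocholate, tween-20; blue fluorogenic substrate 80 uM, 40 min room temperature, stopped and read Ex 365/Em 440 for AC50.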

[2] = biological target: Cytochrome P450 1A2 (Homo sapiens) (UniProt P05177); assay: p450-cyp1a2 (AID 410; calls by dose curve;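 also: -100% = full effect of reference inhibitor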); details: recombinant CYP1A2, luciferin-ME demethylation, luminescence; series mostly up to 11.4 µM
Chain of Cytochrome P450 1A2 (Homo sapiens) (P05177 whole entry, looked up): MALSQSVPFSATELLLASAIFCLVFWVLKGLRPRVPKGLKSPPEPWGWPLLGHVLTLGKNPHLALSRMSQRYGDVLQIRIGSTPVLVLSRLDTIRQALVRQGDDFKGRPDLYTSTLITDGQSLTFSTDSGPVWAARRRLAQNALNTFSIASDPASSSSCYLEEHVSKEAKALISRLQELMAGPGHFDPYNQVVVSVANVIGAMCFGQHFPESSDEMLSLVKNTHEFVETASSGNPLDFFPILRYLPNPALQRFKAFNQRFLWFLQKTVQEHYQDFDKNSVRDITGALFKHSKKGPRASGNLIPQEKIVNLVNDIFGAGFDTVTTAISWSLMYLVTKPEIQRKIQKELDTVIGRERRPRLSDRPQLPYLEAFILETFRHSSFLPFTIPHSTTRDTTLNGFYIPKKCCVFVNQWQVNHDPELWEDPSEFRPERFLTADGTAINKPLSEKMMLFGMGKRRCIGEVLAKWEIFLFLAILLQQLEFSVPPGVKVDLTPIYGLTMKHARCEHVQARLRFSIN
In short: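 Luminescent readout of luciferin formed from Luciferin-ME by human CYP1A2; data normalized against complete inhibition by 57 uM furafylline. Enzyme 20nM, substrate 100uM at Km, 100mM KPO4 buffer, 60 min reaction at room temperature.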

[3] = Cell Viability - BJ (AID 421; calls by dose curve;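 also: potency is read from the fitted curve at half-maximal effect; cells exposed to compound for 40 hours at 37 °C before readout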); details: BJ fibroblast viability, qHTS
In short: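 Normal human BJ foreskin fibroblasts, 1500/well in complete medium, treated 40 hr at 37 °C. Cellular ATP by CellTiter-Glo luminescence; normalized to DMSO and 100 uM tamoxifen, AC50 from Hill fit.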

[4] = Cell Viability - Jurkat (AID 426;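 active = dose-dependent loss of cell ATP signal giving a full or clear fitted curve, ranked by lower potency value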; also: potency is read from the fitted curve at half-maximal effect); details: qHTS
In short: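 qHTS, 1536-well; Jurkat E6-1, 5000 cells/well, complete medium; cpd 40 hr, 37 °C; CellTiter-Glo 20 min RT; luminescence. AC50 by Hill fit.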

[5] = Cell Viability - Hek293 (AID 427;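 active = compounds whose dose-response curve shows a full or clear partial loss of cell viability, called from curve shape rather than a numeric limit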;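 also: potency is read from the fitted curve at half-maximal effect; cells exposed to compound for 40 hours at 37 °C before reading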); details: qHTS
In short: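 HEK293 cells in complete medium were exposed to compound for 40 hr at 37 °C, then cellular ATP was read by CellTiter-Glo luminescence. Data were normalized to DMSO (basal) and 100 uM tamoxifen (100% inhibition), and AC50 came from Hill fits.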

[6] = Cell Viability - HepG2 (AID 433; calls by dose curve;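 also: potency is read from the fitted curve at half-maximal effect; potency for ATP loss meaning cytotoxicity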); details: qHTS
In short: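 HepG2 hepatocellular carcinoma cells (1500/well) were treated with compounds for 40 h at 37 °C in complete medium; intracellular ATP was read by CellTiter-Glo luminescence. Data were normalized to DMSO and 100 uM tamoxifen, and AC50 came from Hill fits.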

[7] = Cell Viability - MRC5 (AID 434; calls by dose curve;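 also: potency is read from the fitted curve at half-maximal effect; potency reflects cytotoxicity seen as loss of intracellular ATP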); details: MRC5 lung fibroblast viability, qHTS
In short: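 MRC5 normal human lung fibroblasts (1500/well) were treated with compounds for 40 hr at 37 °C in complete medium, and viable cells were measured as intracellular ATP by CellTiter-Glo luminescence. AC50 came from Hill fits, normalized to DMSO and 100 uM tamoxifen.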

[8] = Cell Viability - SK-N-SH (AID 435; calls by dose curve;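 also: potency is read from the fitted curve at half-maximal effect; compound exposure lasted 40 h at 37 °C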); details: SK-N-SH neuroblastoma cell viability qHTS
In short: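 SK-N-SH human neuroblastoma cells (1500/well) were exposed to compounds in complete medium for 40 h at 37 °C, and intracellular ATP was then measured by CellTiter-Glo luminescence. AC50 was taken from Hill fits, normalized to DMSO and 100 uM tamoxifen.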

[9] = NFAT Signaling Pathway (AID 444; active = well fitted curve in either direction with a large enough effect, not every such curve was filed as active;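 also: carbachol stimulus at about its EC50 of 1 µM final; % is scaled to controls: 0 for no effect and ±100 for the full control effect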); details: Jurkat NFAT-bla M1, carbachol, beta-lactamase ratio, 5 h; at 7.69 µM (top of the series) unless noted
In short: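 Jurkat cells carrying an NFAT-driven β-lactamase reporter and co-transfected muscarinic M1 receptor were treated with compound plus carbachol (1 uM final, an EC50 level) for 5 h at 37 °C. CCF4 loading followed for 1 h at RT; 460/530 nm ratio gave %activity.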

[10] = Stat Signaling Pathway (AID 446; active = well fitted curve in either direction with a large enough effect, not every such curve was filed as active;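 also: ME-180 cervical cancer cells given 40 pM IL-6 alongside compound; SIE-controlled beta-lactamase reporter measured as 460/530 nm FRET emission ratio; % is scaled to controls: 0 for no effect and ±100 for the full control effect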); details: ME-180 SIE beta-lactamase reporter, IL-6 stimulated, 5 h; at 7.69 µM (top of the series) unless noted
In short: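 ME-180 cells carrying a SIE-driven beta-lactamase reporter are stimulated with 40 pM IL-6 for 5 h at 37C in the presence of compound. The 460/530 nm FRET substrate ratio is read after 2.5 h at RT. Data are normalised to 300 pM IL-6 and to 125 nM JAK inhibitor controls.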

[11] = biological target: Glucocorticoid receptor (Homo sapiens) (UniProt P04150); assay: GR-GFP Redistribution (AID 450;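 active = compounds whose dose series gives a full or clear partial fitted curve of increased nuclear translocation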; also: potency is read from the fitted curve at half-maximal effect); details: U2OS GR-GFP nuclear translocation, laser cytometry, 2 h
Chain of Glucocorticoid receptor (Homo sapiens) (P04150 whole entry, looked up, the tested form may be a part): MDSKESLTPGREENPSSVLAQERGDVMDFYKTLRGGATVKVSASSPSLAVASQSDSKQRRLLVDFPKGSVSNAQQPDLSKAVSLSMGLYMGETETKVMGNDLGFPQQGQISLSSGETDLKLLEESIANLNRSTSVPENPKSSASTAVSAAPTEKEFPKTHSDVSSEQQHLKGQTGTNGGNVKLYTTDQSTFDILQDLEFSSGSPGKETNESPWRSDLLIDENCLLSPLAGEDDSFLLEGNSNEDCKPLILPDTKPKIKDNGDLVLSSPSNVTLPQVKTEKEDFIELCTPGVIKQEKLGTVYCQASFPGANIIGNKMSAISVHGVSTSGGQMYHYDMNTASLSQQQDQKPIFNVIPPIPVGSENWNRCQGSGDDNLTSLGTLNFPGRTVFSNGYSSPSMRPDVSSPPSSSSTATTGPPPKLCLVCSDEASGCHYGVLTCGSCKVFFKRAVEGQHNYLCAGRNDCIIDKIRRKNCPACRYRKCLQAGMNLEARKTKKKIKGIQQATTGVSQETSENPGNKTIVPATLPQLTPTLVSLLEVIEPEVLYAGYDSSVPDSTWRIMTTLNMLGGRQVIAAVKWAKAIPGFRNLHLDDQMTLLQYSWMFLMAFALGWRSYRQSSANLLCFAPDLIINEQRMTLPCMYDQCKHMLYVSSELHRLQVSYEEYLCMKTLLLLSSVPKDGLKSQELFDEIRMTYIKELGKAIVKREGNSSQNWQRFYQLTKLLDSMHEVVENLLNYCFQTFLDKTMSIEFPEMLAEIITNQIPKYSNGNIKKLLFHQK

[12] = biological target: Glucocorticoid receptor (Homo sapiens) (UniProt P04150); assay: GR-EFC Redistribution (AID 451; calls by dose curve; also: potency is read from the fitted curve at half-maximal effect); details: CHO-K1 GR-EFC translocation, beta-gal luminescence, 2 h
In short: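 CHO-K1 cells stably expressing nuclear-localized β-gal enzyme acceptor and GR fused C-terminally to the enzyme donor fragment; ligand-driven nuclear translocation restores β-gal by complementation. Compounds titrated up to 46 uM final, 2 h at 37 °C; luminescence read.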

[13] = biological target: Mitogen-activated protein kinase 10 (Mus musculus) (UniProt Q61831); assay: JNK3 AlphaScreen Assay (AID 530; active = well fitted curve in either direction with a large enough effect, not every such curve was filed as active;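 also: kinase came from lysate of stimulated human HepG2 cells; signal reports phosphorylation of biotinylated GST-cJun 1-79 at Ser73 with 10 µM ATP; % is scaled to controls: 0 for no effect and ±100 for the full control effect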); details: JNK3 lysate, c-Jun phosphorylation; series mostly up to 11.4 µM
In short: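 Inhibitors reduce antibody binding to phosphorylated biotin-cJun, lowering AlphaScreen luminescence. Lysates from HepG2 cells pre-activated by IL-1beta plus TNF-alpha supplied JNK3; compounds were titrated.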

[14] = Cell Viability - N2a (AID 540); details: N2a mouse neuroblastoma cell viability; activity change, negative = cytotoxicity: at 92.2 µM (top of the series);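 also: plate controls were DMSO alone for no effect and tamoxifen control for full effect; nearly all actives have a fitted effect of over 45% in size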
In short: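 Luminescent ATP signal (CellTiter-Glo, 20 min at room temperature) served as the viability read-out after N2a cells were treated with compounds for 40 hours at 37 °C. Concentration-response data were fitted to the Hill equation for AC50.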

[15] = Cell Viability - NIH 3T3 (AID 541); details: NIH 3T3 cell viability, qHTS; activity change, negative = cytotoxicity: at 92.2 µM (top of the series);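 also: plate controls were DMSO alone for no effect and tamoxifen positive control for full effect; nearly all actives have a fitted effect of over 25% in size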
In short: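 Luminescent ATP signal (CellTiter-Glo) served as the viability read-out after NIH 3T3 cells were exposed to compounds over a concentration range for 40 hr at 37 °C. Hill-equation modelling of concentration-response data gave AC50.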

[16] = Cell Viability - HUV-EC-C (AID 542); details: HUV-EC-C endothelial cell viability, qHTS; series mostly up to 92.2 µM; also: % is scaled to controls: 0 for no effect and ±100 for the full control effect; nearly all actives have a fitted effect of over 35% in size
In short: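 qHTS cytotoxicity: HUV-EC-C, 1000 cells/well, 5 hr settle, compound 40 hr 37 °C, CellTiter-Glo, luminescence. AC50 via Hill equation.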

[17] = Cell Viability - H-4-II-E (AID 543); details: H-4-II-E rat hepatoma viability; series mostly up to 92.2 µM; also: % is scaled to controls: 0 for no effect and ±100 for the full control effect; nearly all actives have a fitted effect of over 35% in size
In short: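 Luminescent ATP signal (CellTiter-Glo) served as the viability read-out, with cytotoxicity seen as a concentration-dependent ATP drop. Cells were treated for 40 hours in complete medium. AC50 values derive from Hill-equation modelling.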

[18] = Cell Viability - SH-SY5Y (AID 544); details: SH-SY5Y neuroblastoma cell viability; viability change, negative = cytotoxic: at 92.2 µM (top of the series); also: nearly all actives have a fitted effect of over 55% in size
In short: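 Luminescent ATP read-out (CellTiter-Glo) measures loss of viable SH-SY5Y neuroblastoma cells after 40 hr compound exposure at 37 °C. AC50 values derive from standard Hill modelling of qHTS concentration-response data.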

[19] = Cell Viability - Renal Proximal Tubule (AID 545); details: renal proximal tubule cells viability, primary cells of rat origin; activity change, negative = cytotoxicity: at 91.7 µM (top of the series); also: nearly all actives have a fitted effect of over 40% in size
In short: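 Primary rat renal proximal tubule cells (1000/well) were treated with compounds for 40 hr at 37 °C in complete medium. Intracellular ATP was measured by CellTiter-Glo luminescence, and AC50 values came from Hill-equation fits of concentration-response data.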

[20] = Cell Viability - Mesenchymal (AID 546); details: mesenchymal cells viability, qHTS; activity change, negative = cytotoxicity: at 91.7 µM (top of the series);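 also: cells exposed to compound for 40 hours before reading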
In short: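 Normal human renal glomerulus-derived kidney mesenchymal cells, 1000 per well in complete medium, were treated with compounds for 40 hr at 37 °C. Viability was read as intracellular ATP by CellTiter-Glo luminescence; AC50 values came from Hill-equation fits of qHTS concentration-response data.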

[21] = biological target: 3',5'-cyclic-AMP phosphodiesterase 4B (Homo sapiens) (UniProt Q07343); assay: qHTS Assay for Inhibitors of PDE-IV (AID 607; active = well fitted activation curve with a large enough effect in the main read-out, with a control signal flat, not every such curve was filed as active; also: % of control where 0% means no effect); details: HEK293 ACTOne CNG channel cells, membrane potential fluorescence; series mostly up to 22.9 µM
Chain of 3',5'-cyclic-AMP phosphodiesterase 4B (Homo sapiens) (Q07343 whole entry, looked up): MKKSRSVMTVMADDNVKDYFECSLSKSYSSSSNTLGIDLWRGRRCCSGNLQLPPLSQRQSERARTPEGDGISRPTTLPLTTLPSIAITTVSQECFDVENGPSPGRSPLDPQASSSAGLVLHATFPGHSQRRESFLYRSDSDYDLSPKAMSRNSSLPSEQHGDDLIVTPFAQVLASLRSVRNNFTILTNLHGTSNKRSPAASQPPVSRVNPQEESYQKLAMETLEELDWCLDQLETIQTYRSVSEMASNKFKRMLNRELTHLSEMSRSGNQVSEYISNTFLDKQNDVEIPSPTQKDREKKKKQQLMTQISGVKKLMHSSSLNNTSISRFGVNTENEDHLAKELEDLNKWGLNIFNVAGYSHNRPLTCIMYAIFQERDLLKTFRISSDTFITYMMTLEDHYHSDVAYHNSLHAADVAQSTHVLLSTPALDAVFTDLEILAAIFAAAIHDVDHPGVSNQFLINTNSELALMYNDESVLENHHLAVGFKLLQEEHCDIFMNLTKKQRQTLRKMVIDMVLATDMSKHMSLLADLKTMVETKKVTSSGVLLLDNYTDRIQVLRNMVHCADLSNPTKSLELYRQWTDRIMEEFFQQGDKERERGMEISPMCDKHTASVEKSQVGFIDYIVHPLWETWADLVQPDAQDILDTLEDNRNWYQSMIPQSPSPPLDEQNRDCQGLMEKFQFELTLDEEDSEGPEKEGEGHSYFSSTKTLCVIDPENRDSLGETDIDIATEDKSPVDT
In short: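 HEK293 ACTOne cells with CNG channel (1000/well), endogenous PDE4; membrane potential dye, compounds up to 22.9 uM final. Fluorescence Ex 535/Em 590; RO 20-1724 (100 uM final) as reference.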

[22] = Cellular Toxicity (caspase-3) HepG2 (AID 654); details: HepG2 caspase-3 activation, luminescence; series mostly up to 92.2 µM;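 also: cells exposed to compound for 16 hours before reading; 0% = DMSO alone and 100% = caspase signal from 100 µM tamoxifen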
In short: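 Cells plated 5 hr at 37 °C, compound added, incubated 16 hr at 37 °C. Caspase-Glo 3/7 reagent followed, 20 min at room temperature, then luminescence read. Activation scored as signal increase; AC50 from Hill fit.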

[23] = Cellular Toxicity (caspase-3) Jurkat (AID 655); details: Jurkat caspase-3 activation, luminescence; caspase-3 activation: at 92.2 µM (top of the series), DMSO = 0%, tamoxifen = 100%;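 also: cells exposed to compound for 16 h at 37 °C before reading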
In short: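 Jurkat cells (5000/well) in complete medium were treated with compounds for 16 hr at 37 °C, then Caspase-Glo 3/7 luminescence was read after 20 min at room temperature. Data normalized to DMSO (basal) and 100 uM tamoxifen (100%); AC50 from Hill fit.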

[24] = Cellular Toxicity (caspase-3) HUV-EC-C (AID 656); details: HUV-EC-C cells, caspase-3 activation (apoptosis); series mostly up to 92.2 µM
In short: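 HUV-EC-C endothelial cells, 1000/well, were pre-incubated 5 hr at 37°C, then exposed to compounds for 16 hr at 37°C. Caspase-Glo 3/7 luminescence was read after 20 min at room temperature. AC50 came from Hill fits, normalized to DMSO and 100 uM tamoxifen.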

[25] = Cellular Toxicity (caspase-3) SHSY5Y (AID 657); details: SH-SY5Y caspase-3 activation; series mostly up to 91.7 µM
In short: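 SH-SY5Y human neuroblastoma cells (1500/well) were treated with compounds for 16 h at 37 °C, then Caspase-Glo 3/7 luminescence was read after 1 h at room temperature. Data normalized to DMSO and 10 uM staurosporine; AC50 from Hill fits.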

[26] = Cellular Toxicity (caspase-3) BJ (AID 658); details: BJ fibroblasts, luminescence; Potency: caspase-3 activation; series mostly up to 91.7 µM
In short: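 Luminescent aminoluciferin-substrate cleavage reports caspase 3/7 activity in normal human BJ fibroblasts after 16 hr compound exposure at 37 °C. Normalized to DMSO (basal) and 10 uM staurosporine (100%); AC50 from Hill fit of concentration-response.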

[27] = Cellular Toxicity (caspase-3) MRC-5 (AID 659); details: MRC-5 cells, luminescence, normalized: DMSO 0%, 10 µM staurosporine 100%; series mostly up to 91.7 µM
In short: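 Luminescence from caspase-cleaved aminoluciferin substrate (Caspase-Glo 3/7, 1 hr RT) reports caspase 3/7 activity in MRC-5 lung fibroblasts after 16 hr compound exposure. Normalized to DMSO basal and 10 uM staurosporine as 100%; AC50 from Hill fits.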

[28] = Cellular Toxicity (caspase-3) Mesangial (AID 660); details: mesangial cells, normalized: DMSO 0%, 100 µM tamoxifen 100%; series mostly up to 91.7 µM;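 also: combined caspase 3 and 7 activity read by Caspase-Glo luminescence; cells exposed to compound for 16 h before the caspase read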
In short: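 Mesangial cells, 1000/well, 5 h settle at 37 °C; compound 16 h, 37 °C; Caspase-Glo 3/7 reagent 20 min RT; luminescence. Norm.: DMSO = 0%, tamoxifen 100 uM = 100%. AC50, Hill fit.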

[29] = Cellular Toxicity (caspase-3) SK-N-SH (AID 661); details: SK-N-SH caspase-3 activation, qHTS, DMSO as zero, staurosporine as full; series mostly up to 91.7 µM
In short: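 Human neuroblastoma SK-N-SH, 1500 cells/well, 5 hr pre-incubation, then compound 16 hr, 37 °C. Caspase-Glo 3/7 reagent, 1 hr RT, luminescence. Norm. to DMSO/10 uM staurosporine; Hill-fit AC50.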

[30] = Cellular Toxicity (caspase-3) H-4-II-E (AID 663); details: H-4-II-E rat hepatoma; Potency: caspase-3 activation; series mostly up to 92.2 µM;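 also: cells exposed to compound for 16 hr before readout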
In short: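 Luminescence from caspase-cleaved aminoluciferin substrate, read 20 min after reagent addition, reports caspase 3/7 activation in rat H-4-II-E cells after 16 hr compound exposure. Normalized to DMSO (basal) and 100 uM tamoxifen (100%); AC50 from Hill fits.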

CC(CCC(=O)O)(c1ccc(O)cc1)c1ccc(O)cc1
inactive: Potency [1] > 11.4 µM | Potency [2] | Potency [3] > 92 µM | Potency [4] > 92 µM | Potency [5] > 92 µM | Potency [6] > 92 µM | Potency [7] > 92 µM | Potency [8] > 92 µM | activity change, negative = inhibition [9] 6.62% | activity, negative = inhibition [10] -4.62% | Potency [11] > 46 µM | Potency [12] > 9.22 µM | Potency [13] | activity change, negative = cytotoxicity [14] 8.91% | activity change, negative = cytotoxicity [15] -7.14% | Potency [16] | Potency [17] | Potency [18] | Potency [19] | Potency [20] | Potency [21] | Potency [22] | Potency [23] | Potency [24] | Potency [25] | Potency [26] | outcome [27] | outcome [28] | outcome [29] | Potency [30]
